The source made the active and inactive calls. Unless noted, the rule behind the calls is not given here.
Tests used:
[1] = compound effects on lung adenocarcinoma cell viability – A549, calcein-AM fluorescence, 48 h, basal, profiling panel (AID 1162); conditions: higher = more signal; note: test concentration not given here
[2] = compound effects on differentiated 3T3-L1 adipocyte viability – cell-based, 3T3-L1 adipocytes, calcein-AM fluorescence, 48 h, basal, profiling panel (AID 1163); conditions: 3T3-L1 adipocytes viability, higher = more signal; note: test concentration not given here
[3] = compound effects on hepatocellular carcinoma cell viability – HepG2, calcein-AM fluorescence, 48 h, basal, profiling panel (AID 1164); conditions: higher = more signal; note: test concentration not given here
[4] = compound effects on multiple myeloma cell viability – MM1S, calcein-AM fluorescence, 48 h, basal, profiling panel (AID 1165); conditions: higher = more signal; note: test concentration not given here
[5] = calcein-AM signal in unstimulated myeloma cells – cell-based, calcein-AM fluorescence, 48 h, PK04 Diversity Set, profiling panel (AID 1166); conditions: RPMI8226 myeloma viability, higher = more signal;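 note: cells grown under basal conditions without added stimulus; test concentration not given here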
[6] = JC-1 mitochondrial signal, unstimulated HepG2 cells – cell-based, JC-1 fluorescence, 24 h, 100 nL compound, profiling panel (AID 1167); conditions: HepG2 mitochondrial potential, higher = more signal; note: test concentration not given here
[7] = JC-1 mitochondrial signal, unstimulated adipocytes – cell-based, JC-1 fluorescence, 3T3-L1 adipocytes, 24 h, 100 nL compound, profiling panel (AID 1168); conditions: JC-1 mitochondrial fluorescence, higher = more signal, called active from +8 up or from −8 down; note: test concentration not given here
[8] = JC-1 mitochondrial signal, unstimulated myeloma cells – cell-based, JC-1 fluorescence, RPMI8226, 24 h, 100 nL compound, profiling panel (AID 1169); conditions: JC-1 mitochondrial potential fluorescence, higher = more signal; note: test concentration not given here
[9] = JC-1 mitochondrial signal, unstimulated MM1S myeloma – cell-based, JC-1 fluorescence, 24 h, 100 nL compound, profiling panel (AID 1170); conditions: MM1S mitochondrial potential, higher = more signal; note: test concentration not given here
[10] = resazurin metabolic signal in A549 cells – cell-based, resazurin fluorescence, 24 h, PK04 Diversity Set, profiling panel (AID 1171); conditions: A549 viability, higher = more signal, called active from +8 up or from −8 down; note: test concentration not given here
[11] = resazurin metabolic signal in HepG2 cells – cell-based, resazurin fluorescence, 24 h, PK04 Diversity Set, profiling panel (AID 1172); conditions: HepG2 viability, higher = more signal; note: test concentration not given here
[12] = budding yeast growth changes without added modifier – OD600, strain BY4716, 24 h, basal condition, primary screen (AID 1173); conditions: S. cerevisiae BY4716 growth, OD600, 24 h; higher = more signal, called active from +8 up or from −8 down
[13] = viability profiling in MM1S myeloma cells – cell-based, resazurin fluorescence, basal, 24 h, PK04 Diversity Set, profiling panel (AID 1174); conditions: higher = more signal, called active from +8 up or from −8 down; note: test concentration not given here
[14] = molecular target: Dihydroorotate dehydrogenase (quinone), mitochondrial (Plasmodium falciparum (isolate 3D7)) (UniProt Q08210); experiment: inhibition of P. falciparum DHODH – biochemical, C-terminal His tag, absorbance 600 nm, primary screen (AID 1175); conditions: PfDHODH enzyme, DCIP absorbance 600 nm; higher = more signal, called active from +8 up or from −8 down;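 note: recombinant parasite enzyme with a five histidine tag at its C terminus; test concentration not given here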
[15] = inhibition of PAO1 biofilm formation – strain PAO1, LB-PBS medium, absorbance 600 nm, primary screen (AID 1176); note: test concentration not given here; conditions: P. aeruginosa PAO1 growth/biofilm, A600, 12 h; higher = more signal
[16] = growth modulation of vineyard yeast isolate – strain RM11-1a, OD600, basal, 24 h, primary screen (AID 1177);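 note: cultures grown under basal conditions with no added stressor; test concentration not given here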; conditions: S. cerevisiae RM11-1a growth, OD600, 24 h; higher = more signal, called active from +8 up or from −8 down
[17] = growth of efflux-deficient E. coli DRC39 – strain DRC39, OD650, 24 h, E. coli filamentation inducers, primary screen (AID 1178);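 note: growth measured as culture turbidity by optical density at 650 nm; test concentration not given here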; conditions: E. coli DRC39 acrAB, higher = more signal, called active from +8 up or from −8 down
[18] = growth of efflux-deficient E. coli DRC39 – strain DRC39, OD650, 48 h, E. coli filamentation inducers, primary screen (AID 1179);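 note: screen aims at cell division blockers that make cells filament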; conditions: E. coli DRC39 delta-acrAB growth, higher = more signal, called active from +8 up or from −8 down
[19] = viability profiling in RPMI8226 myeloma cells – cell-based, resazurin fluorescence, basal, 24 h, PK04 Diversity Set, profiling panel (AID 1180); conditions: higher = more signal;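 note: RPMI8826 multiple myeloma cell line at 5000 cells per well; test concentration not given here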
[20] = molecular target: E3 ubiquitin-protein ligase XIAP (Homo sapiens) (UniProt P98170); experiment: small molecules binding XIAP protein – biophysical, small-molecule microarray, fluorescence 635 nm, primary screen (AID 1181); conditions: higher = more signal;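 note: score merges 667 nm emission and signal to noise over triplicate slides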
E3 ubiquitin-protein ligase XIAP (Homo sapiens), sequence (P98170 whole entry, looked up): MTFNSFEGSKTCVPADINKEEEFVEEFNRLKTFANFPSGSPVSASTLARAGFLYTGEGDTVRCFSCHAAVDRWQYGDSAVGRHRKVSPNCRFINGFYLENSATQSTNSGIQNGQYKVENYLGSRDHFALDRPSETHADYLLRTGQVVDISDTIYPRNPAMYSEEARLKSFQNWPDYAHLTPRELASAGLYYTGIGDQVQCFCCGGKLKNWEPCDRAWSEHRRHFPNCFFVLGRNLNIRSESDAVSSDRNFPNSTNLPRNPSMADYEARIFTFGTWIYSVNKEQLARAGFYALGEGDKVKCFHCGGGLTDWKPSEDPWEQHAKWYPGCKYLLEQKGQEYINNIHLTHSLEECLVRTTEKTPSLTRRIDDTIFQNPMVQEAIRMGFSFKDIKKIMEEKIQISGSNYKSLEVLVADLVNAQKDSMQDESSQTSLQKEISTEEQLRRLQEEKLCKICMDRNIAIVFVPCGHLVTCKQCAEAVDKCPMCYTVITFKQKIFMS

Dihydroorotate dehydrogenase (quinone), mitochondrial (Plasmodium falciparum (isolate 3D7)), sequence (Q08210 whole entry, looked up): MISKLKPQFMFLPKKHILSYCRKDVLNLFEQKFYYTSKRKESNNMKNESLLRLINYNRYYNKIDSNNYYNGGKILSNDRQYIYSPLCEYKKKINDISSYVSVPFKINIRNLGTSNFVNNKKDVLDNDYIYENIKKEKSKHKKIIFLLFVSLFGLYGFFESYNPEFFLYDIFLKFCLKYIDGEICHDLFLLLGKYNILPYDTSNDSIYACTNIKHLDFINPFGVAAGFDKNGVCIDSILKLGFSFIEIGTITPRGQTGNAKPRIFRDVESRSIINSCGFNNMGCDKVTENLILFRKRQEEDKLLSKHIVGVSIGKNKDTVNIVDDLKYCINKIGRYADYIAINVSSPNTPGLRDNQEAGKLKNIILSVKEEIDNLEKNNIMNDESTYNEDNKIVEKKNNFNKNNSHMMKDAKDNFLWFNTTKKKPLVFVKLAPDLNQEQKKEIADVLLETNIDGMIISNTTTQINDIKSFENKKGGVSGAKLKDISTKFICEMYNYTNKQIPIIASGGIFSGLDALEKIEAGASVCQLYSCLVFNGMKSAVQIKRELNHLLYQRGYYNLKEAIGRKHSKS

Row | SMILES | z-score [1] | z-score [2] | z-score [3] | z-score [4] | z-score [5] | z-score [6] | z-score [7] | z-score [8] | z-score [9] | z-score [10] | z-score [11] | z-score [12] | z-score [13] | composite z-score [14] | z-score [15] | z-score [16] | z-score [17] | z-score [18] | z-score [19] | composite z-score [20]
1 | NC(=O)NCC#Cc1ccc2c(c1)[C@]1(C(=O)N2)[C@H](c2ccccc2OCCO)N2[C@H](c3ccccc3)[C@H](c3ccccc3)OC(=O)[C@H]2[C@@H]1C(=O)NC[C@H](O)c1ccccc1 | 1.2 | 0.37 | -0.13 | 0.493 | 0.865 | -0.159 | 0.43 (inactive) | 0.208 | 0.359 | 0.635 (inactive) | 0.999 | -0.589 (inactive) | 1.62 (inactive) | -0.253 (inactive) | 0.601 (inactive) | 1.94 (inactive) | 1.22 (inactive) | 0.693 (inactive) | 0.462 | 0.254
2 | CC(CO)N1C(=O)[C@@H]2[C@H]3C(=O)OCC=C[C@H]3OC23C=CCN(Cn2nnc4ccccc42)C(=O)[C@@H]13 (stereo not given in full) | -0.671 | -0.948 | -0.907 | 0.07 | -0.637 | -1.23 | -0.529 (inactive) | 0.241 | -0.226 | -0.382 (inactive) | -0.628 | 0.0199 (inactive) | -0.124 (inactive) | 0.29 (inactive) | -0.0558 (inactive) | -1.27 (inactive) | -0.11 (inactive) | -0.331 (inactive) | -0.35 | -0.334
3 | COC(=O)[C@@]1(Cc2ccc(F)cc2)[C@H]2c3cc(C(=O)N(C)C)n(Cc4ccc(OC(F)(F)F)cc4)c3C[C@H]2CN1C(=O)c1ccccc1 | -0.524 | -0.859 | -0.51 | -0.225 | 0.218 | -0.0759 | -0.392 (inactive) | -0.0137 | -0.276 | -0.914 (inactive) | -0.674 | 0.825 (inactive) | -0.933 (inactive) | -0.0384 (inactive) | 0.604 (inactive) | 0.245 (inactive) | -0.586 (inactive) | -0.499 (inactive) | -0.603 | -0.102
4 | [N-]=[N+]=Nc1ccccc1[C@@H]1OC(c2ccc(OCCCO)cc2)=N[C@]1(Cc1ccccc1)C(=O)O | 0.666 | 0.344 | 0.547 | -1.49 | -0.56 | -1.24 | 1.62 (inactive) | -0.739 | -0.883 | 1.2 (inactive) | 0.841 | 0.307 (inactive) | 0.492 (inactive) | 1.72 (inactive) | -0.664 (inactive) | 2.5 (inactive) | 2.46 (inactive) | 0.921 (inactive) | 0.514 | 0.0269
5 | Cc1ccc(F)cc1S(=O)(=O)N[C@@H]1CCN(Cc2ccc(Br)cc2)C1 | -0.0023 | -1.01 | -0.65 | -1.24 | -1.29 | 0.261 | 0.0995 (inactive) | -0.645 | -0.555 | 0.728 (inactive) | -0.281 | -11.9 (active) | 0.611 (inactive) | -0.573 (inactive) | -0.73 (inactive) | -0.184 (inactive) | 1.13 (inactive) | -0.795 (inactive) | 0.264 | -0.17
6 | COc1cc2c(cc1O)C(c1ccc(CN3CCCC3)cc1)N(Cc1cc3c(cc1Br)OCO3)CC2 (stereo not given) | -0.717 | -0.564 | -0.341 | -3.17 | 0.173 | 1.21 | 0.144 (inactive) | -0.398 | -1.29 | 0.694 (inactive) | 0.686 | -0.714 (inactive) | -1.44 (inactive) | -0.296 (inactive) | -0.0218 (inactive) | -0.365 (inactive) | -1.36 (inactive) | -1.01 (inactive) | 0.174 | -0.123
7 | [N-]=[N+]=Nc1ccccc1[C@@H]1OC(c2ccc(OCCCO)cc2)=N[C@]1(Cc1ccccc1)C(=O)N1CCCCC1 | -0.523 | -0.0528 | -0.822 | -2.91 | -4.32 | 0.408 | 1.87 (inactive) | -1.17 | -2.19 | -1.61 (inactive) | -0.819 | -0.592 (inactive) | -3.26 (inactive) | -0.128 (inactive) | 0.109 (inactive) | 1.08 (inactive) | 0.241 (inactive) | 0.174 (inactive) | -3.5 | 0.0512
8 | CCCN1C(=O)[C@@]2(Cc3ccccc31)N=C(c1ccc(OCCCO)cc1)O[C@H]2c1ccccc1 | -1.06 | 0.526 | -1.1 | -3.51 | -4.16 | -0.895 | 0.201 (inactive) | -1.16 | -0.502 | -1.11 (inactive) | 0.293 | -3.07 (inactive) | -2 (inactive) | -0.172 (inactive) | -0.124 (inactive) | 0.806 (inactive) | -0.305 (inactive) | -1.03 (inactive) | -1.7 | -0.212
9 | CN1C2C=C(CCCO)C(C3C(=O)N(C(N)=O)C(=O)C32)C1C1CC1 (stereo not given) | 0.0701 | -0.0683 | 0.592 | 0.0641 | -0.952 | -0.486 | 0.0295 (inactive) | 0.192 | 0.238 | -0.513 (inactive) | -0.444 | 0.796 (inactive) | -0.179 (inactive) | -0.884 (inactive) | -0.341 (inactive) | -0.18 (inactive) | -0.686 (inactive) | -0.743 (inactive) | -0.761 | 0.0361

— PubChem BioAssay
